Experimental data taken from the antibiotic and cytotoxicity screens of Wong et al. (2023).
Out of some 39,000 compounds screened, about 1,500 (3.8%) were called active. The sample as a whole holds a higher share of actives than the screen did.

Each molecule was assayed on HSkMC (human skeletal muscle cells) (assay: cytotoxicity call (relative viability < 0.9)). Conditions: 10 µM.

SMILES | cytotoxicity call
C[C@H](CO)N1C[C@H](C)[C@H](CN(C)C(=O)Nc2ccccc2)OCCCC[C@H](C)Oc2ccc(NC(=O)Nc3cccc4ccccc34)cc2C1=O | inactive
O=C(N[C@@H]1CC[C@@H](CC(=O)N2CCOCC2)O[C@H]1CO)c1ccccn1 | inactive
O=C(C[C@@H]1CC[C@@H](NC(=O)CN2CCOCC2)[C@@H](CO)O1)NCCc1ccccc1 | inactive
COc1ccc(NC(=O)Nc2ccc3c(c2)[C@H]2C[C@H](CC(=O)NCc4ccncc4)O[C@H](CO)[C@H]2O3)cc1 | inactive
CCOC(=O)N1CCN(C(=O)C2CCN(S(=O)(=O)N(CC)CC)CC2)CC1 | inactive
O=C(C[C@H]1CC[C@H]2NC[C@@H](O)COC[C@@H]2O1)NCCN1CCCCC1 | inactive
C[C@@H]1CN([C@@H](C)CO)C(=O)c2cccc(NS(=O)(=O)c3cccs3)c2O[C@@H]1CN(C)C(=O)Nc1cccc2ccccc12 | inactive
O=C(CCCCC(=O)N/N=C/[C@H](O)[C@@H](O)[C@@H](O)[C@H](O)C(=O)O)NO | inactive
Cc1ccc(S(=O)(=O)Nc2ccc3c(c2)C(=O)N([C@@H](C)CO)C[C@@H](C)[C@H](CN(C)C(=O)Nc2ccc(C(F)(F)F)cc2)O3)cc1 | inactive
COc1ccc(NC(=O)Nc2ccc3c(c2)C(=O)N([C@H](C)CO)C[C@@H](C)[C@H](CN(C)Cc2ccc(C(F)(F)F)cc2)O3)cc1 | inactive
CCCC[C@@H](C)/C=C(C)/C=C(\C)C(=O)NC1=C[C@@](O)(/C=C/C=C/C=C/C(=O)NC2C(=O)CCC2=O)[C@@H]2O[C@@H]2C1=O | active
NC(=O)NCC#Cc1ccc2c(c1)[C@]1(C(=O)N2)[C@H](C(=O)N2CCN(c3ncccn3)CC2)[C@H]2C(=O)O[C@H](c3ccccc3)[C@H](c3ccccc3)N2[C@@H]1c1ccc(OCCO)cc1 | inactive
C#CCN(O[C@@H](/C=C/[C@@H](O)Cc1ccccc1)C1CC1)[C@@H](Cc1ccc(-n2cc(CCC(=O)NO)nn2)cc1)C(=O)OC | inactive
COc1ccc(NC(=O)Nc2cccc3c2O[C@H](CN(C)Cc2ccc(-c4ccccc4)cc2)[C@@H](C)CN([C@@H](C)CO)C3=O)cc1 | active
COC(=O)[C@]12CCC(C)(C)C[C@H]1[C@H]1C(=O)C=C3[C@@]4(C)C=C(C#N)C(=O)C(C)(C)[C@@H]4CC[C@@]3(C)[C@]1(C)CC2 | active
C[C@H](CO)N1C[C@H](C)[C@@H](CN(C)S(=O)(=O)c2cn(C)cn2)Oc2c(NC(=O)CCC(F)(F)F)cccc2C1=O | inactive
COc1ccc(CNC(=O)C[C@@H]2C[C@@H]3c4cc(NS(=O)(=O)c5ccc(F)cc5)ccc4O[C@@H]3[C@H](CO)O2)cc1 | inactive
COc1ccc(CN(C)C[C@@H]2OCCCC[C@@H](C)Oc3ccc(NS(=O)(=O)c4ccc(OC)cc4)cc3C(=O)N([C@H](C)CO)C[C@@H]2C)cc1 | inactive
C[C@H](CO)N1C[C@H](C)[C@H](CN(C)Cc2ccc(-c3ccccc3)cc2)Oc2ccc(NC(=O)Nc3ccccc3)cc2C1=O | inactive

SMILES | cytotoxicity call
C=CCNC1=C2C[C@@H](C)C[C@H](OC)[C@H](O)[C@@H](C)/C=C(\C)[C@H](OC(N)=O)[C@@H](OC)/C=C\C=C(/C)C(=O)NC(=CC1=O)C2=O | active
C[C@@H]1CN([C@H](C)CO)C(=O)Cc2cc(NS(=O)(=O)c3ccc(Cl)cc3)ccc2O[C@@H]1CN(C)C(=O)Nc1cccc2ccccc12 | inactive
COC1=C2C[C@H](C)C[C@H](OC)[C@@H](O)[C@H](C)/C=C(\C)[C@H](OC(N)=O)[C@H](OC)/C=C/C=C(\C)C(=O)NC(=CC1=O)C2=O | inactive
COC1CC(OC2C(C)=CCC3CC(CC4(CCC(C)C(C5CCCCC5)O4)O3)OC(=O)C3C=C(C)C(=NO)C4OCC(=CC=CC2C)C34O)OC(C)C1O (stereo not drawn) | active
COc1ccc(S(=O)(=O)N(C)C[C@@H]2Oc3ccc(NS(C)(=O)=O)cc3CC(=O)N([C@H](C)CO)C[C@H]2C)cc1 | inactive
COC(=O)[C@@]12OC[C@]34[C@H]([C@@H](O)[C@@H]1O)[C@@]1(C)CC(=O)C(=O)[C@H](C)[C@@H]1C[C@H]3OC(=O)[C@H](OC(=O)/C=C(\C)C(C)C)[C@@H]24 | active
O=C(CCCCC(=O)N/N=C/[C@H](O)[C@@H](O)[C@H](O[C@@H]1O[C@H](CO)[C@H](O)[C@H](O)[C@H]1O)[C@H](O)CO)NO | inactive
C[C@]12CC[C@@H]3[C@]4(C=C[C@@]5(C=C4C(=O)c4cc6ccccc6s4)C[C@@H](O)CC[C@]35C)[C@@H]1CC[C@@]2(O)CN1CCC(n2c(=O)[nH]c3ccccc32)CC1 | inactive
C[C@H](CO)N1C[C@H](C)[C@H](CN(C)S(=O)(=O)c2cccs2)Oc2ccc(NS(=O)(=O)c3cn(C)cn3)cc2C1=O | inactive
CO[C@@H]1CN(C)C(=O)c2ccc(NS(C)(=O)=O)cc2OC[C@@H](C)N(S(=O)(=O)CC(F)(F)F)C[C@H]1C | inactive
CC(=O)O[C@H](C[C@H](O)C(C)(O)CCC=C(C)C)/C(C)=C/COC[C@@H](O)[C@@H](O)[C@@H](O)[C@@H](O)CO (stereo partly drawn) | inactive
CC=Cc1ccc2n(c1=O)C[C@H]1[C@H](CO)[C@@H](C(=O)NCCc3cn(C)cn3)N(C(=O)C3CC3)[C@@H]21 | inactive
CCCCCCOC(=O)/N=C(/N)c1ccc(NCc2nc3cc(C(=O)N(CCC(=O)OCC)c4ccccn4)ccc3n2C)cc1 | active
O=S(=O)(N1CCOCC1)N1CCCN(S(=O)(=O)N2CCOCC2)CC1 | inactive
COc1ccc(CN(C)C[C@H]2OCCCC[C@H](C)Oc3ccc(NS(=O)(=O)c4ccc(OC)cc4)cc3C(=O)N([C@H](C)CO)C[C@H]2C)cc1 | inactive
CCCNC(=O)N[C@H]1CC[C@@H](CC(=O)N2CCN(C)CC2)O[C@@H]1CO | inactive
C[C@H](CO)N1C[C@H](C)[C@@H](CN(C)Cc2ccc3c(c2)OCO3)OCCCC[C@H](C)Oc2ccc(NC(=O)Nc3ccc(C(F)(F)F)cc3)cc2C1=O | active
C[C@H](O)[C@H](O)[C@@H](O)[C@@H](O)/C=N/NC(=O)CCCCC(=O)NO | inactive
CC(C)NC(=O)Nc1ccc2c(c1)C(=O)N([C@@H](C)CO)C[C@@H](C)[C@@H](CN(C)C(=O)NC1CCCCC1)O2 | inactive
